Test results as given in PubChem BioAssay (NCI).
This is part of a sample that, as a whole, favours compounds with a hit. Of some 83,000 tested, about 20% had one in any assay.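 Note: values are percent growth. 100 is the growth of untreated cells, values between 100 and 0 indicate rising inhibition; between -100 and 0 indicates cell death.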 Unmarked numbers belong to inactive results. Active and inactive are the calls of the source. How the source made its calls: active means growth percent below 10; inactive means the rest.

How the values were obtained:
Test in all cases: NCI-60 one-dose screen, 48 h (100 = growth as untreated, 0 = no growth, -100 = all killed)
Conditions in all cases: 10 µM unless noted
[1] = tested on: NCI-H23 lung
[2] = tested on: NCI-H226 lung
[3] = tested on: NCI-H322M lung
[4] = tested on: HOP-62 NSCLC
[5] = tested on: NCI-H460 lung
[6] = tested on: HOP-92 NSCLC
[7] = tested on: NCI-H522 lung
[8] = tested on: A549/ATCC NSCLC
[9] = tested on: 786-0 renal
[10] = tested on: COLO 205 colon
[11] = tested on: DU-145 prostate
[12] = tested on: K-562 leukemia
[13] = tested on: MALME-3M melanoma
[14] = tested on: MDA-MB-231 breast
[15] = tested on: RXF 393 renal
[16] = tested on: SF-268 CNS
[17] = tested on: SF-295 CNS
[18] = tested on: SF-539 CNS
[19] = tested on: UACC-257 melanoma
[20] = tested on: M14 melanoma

Row | SMILES | growth [1] | growth [2] | growth [3] | growth [4] | growth [5] | growth [6] | growth [7] | growth [8] | growth [9] | growth [10] | growth [11] | growth [12] | growth [13] | growth [14] | growth [15] | growth [16] | growth [17] | growth [18] | growth [19] | growth [20]
1 | COc1cc(CNC(=O)C[C@H](C)CCC=C(C)C)ccc1OCc1cn(-c2cccc(C(F)(F)F)c2)nn1 | 79.4% | 72.3% | 90.1% | 88.8% | 14.6% | 86.1% | 83.1% | 42.6% | 93% | 74.2% | 101% | 59% | 80.8% | 87.2% | 88.3% | 83.9% | 72.9% | 16.3% | 104% | 92.1%
2 | CN(C)CCOc1ccc(C(=O)C2[C@H](c3ccc(Cl)cc3)[C@@H](c3ccccc3)NC23C(=O)Nc2ccc(Cl)cc23)cc1 (stereo not given in full) | -93.2% (active) | -82.3% (active) | -91.1% (active) | -82.6% (active) | -87.4% (active) | -89.9% (active) | -91.7% (active) | -77.9% (active) | -94% (active) | -76.9% (active) | -80.3% (active) | -76.1% (active) | -87.8% (active) | -93.6% (active) | -92% (active) | -64% (active) | -89.3% (active) | -98.5% (active) | -81.2% (active) | -90.1% (active)
3 | CN(C)c1nc(NCCNS(=O)(=O)c2ccc(C(=O)/C=C/c3ccccc3)cc2)nc(N2CCOCC2)n1 | 93.2% | 82.6% | 96.9% | 108% | 101% | 94.9% | 67.5% | 78.8% | 66.4% | 105% | 89.6% | -15.4% (active) | 99.2% | 7.26% (active) | 79% | 74.6% | 75.6% | 77.1% | 78.8% | 84.4%
4 | CC1=NN(C2=NC(=O)C(CC(=O)Nc3ccccc3C(F)(F)F)S2)C(c2ccc(N(C)C)cc2)C1 (stereo not given) | 72.6% | 53.1% | 76.1% | 78.3% | 39.6% | 7.13% (active) | 33.1% | 38.2% | 61.4% | 63.5% | 63.6% | 28.3% | 61.8% | 66% | 11.6% | 47.4% | 41.3% | 40.2% | 58.1% | 47.7%
5 | O=C(N/N=C/c1ccoc1)c1[nH]c2ccc(Br)cc2c1-c1ccccc1 | -96.6% (active) | -66.2% (active) | -86.4% (active) | -70.6% (active) | -83.2% (active) | -62.4% (active) | -82.2% (active) | -60.4% (active) | -76.5% (active) | -68.9% (active) | -48.3% (active) | 3.56% (active) | -84.7% (active) | -85.6% (active) | -86.3% (active) | -56.8% (active) | -97.9% (active) | -97.6% (active) | -78.1% (active) | -84.6% (active)
6 | CN(C(=O)CN1C(=O)/C(=C/c2ccco2)SC1=S)C1CCS(=O)(=O)C1 (stereo not given) | 100% | 100% | 99.3% | 123% | 95.5% | 102% | 15.4% | 102% | 93.4% | 119% | 103% | 85.1% | 97.1% | 108% | 108% | 93.9% | 104% | 104% | 96.4% | 94.6%
7 | N#CC1=C(c2ccco2)Nc2c(c(-c3ccccc3)nn2-c2ccccc2)C12C(=O)Nc1ccc(Br)cc12 (stereo not given) | 70.6% | 67.2% | 86.9% | 10.5% | 1.16% (active) | 52.4% | 31.8% | 1.5% (active) | 43.4% | 86.9% | 70.5% | 21.2% | 90.7% | 33.2% | 70.2% | 49.1% | 72.5% | -33% (active) | 73.1% | 42%
8 | CN(C)c1nc(NCCNS(=O)(=O)c2ccc(C3=Nc4c(N)nc(N)nc4NC(c4ccc(C(F)(F)F)cc4)C3)cc2)nc(N2CCOCC2)n1 (stereo not given) | 74% | 54.1% | 84.2% | 51.8% | 35.6% | -17% (active) | 35% | 40.2% | 20.2% | -14.2% (active) | 61.8% | 9.12% (active) | 60.3% | 38.5% | 16.6% | 38.6% | 45.5% | 34.3% | 52.9% | 28%
9 | Cc1ccc(C(=O)Nc2cc(-n3cnc(F)c3)cc(C(F)(F)F)c2)cc1C#Cc1cnc2cccnn12 | 44.8% | 44.4% | 97.9% | 85.7% | 70.5% | 57.5% | 64.6% | 66.5% | 53.3% | 68.5% | 80.9% | -9.19% (active) | -3.1% (active) | 49.2% | 57.9% | 91.6% | 63.9% | 3.39% (active) | 58% | 17.7%
10 | COc1ccc(-c2cc(C(=O)N=Nc3c(O)[nH]c4ccc(Cl)cc34)c3ccccc3n2)cc1 | 14.3% | 81.8% | 79% | -20.9% (active) | 0.622% (active) | 117% | -16.1% (active) | -4.4% (active) | 72.4% | 7.83% (active) | 19% | 64.8% | 90.1% | -44.2% (active) | 133% | 68.8% | 96.7% | 44.8% | 106% | 76.9%
11 | Cc1nc(N)ncc1-c1ccc2ncnc(N3CCc4cc(F)c(Cl)cc43)c2c1 | 84.3% | 73.7% | 28.7% | 72.8% | 76.7% | 13.6% | 68.2% | 56.2% | 39.1% | 81.5% | 47.3% | 61.7% | 91.9% | 35.3% | 14.6% | 45.9% | 84.9% | 67% | 105% | 102%
12 | Cn1cc(-c2cc(N)n3nc(-c4c[nH]c5ccc(Cl)cc45)cc3n2)c2cc(Br)cnc21 | -58.6% (active) | -12.5% (active) | 32.3% | -22.4% (active) | -58% (active) | -76.8% (active) | -71% (active) | -64.9% (active) | -93.7% (active) | -91.6% (active) | -71.6% (active) | -63.7% (active) | -79.1% (active) | -73.4% (active) | -70.4% (active) | 9.71% (active) | -50.9% (active) | -91.1% (active) | -55% (active) | -92.4% (active)
13 | COc1cccc2nc(Nc3cccc(NC(=O)c4ccc(CN5CCN(C)CC5)c(C(F)(F)F)c4)c3)ccc12 | -97.8% (active) | -93.4% (active) | -100% (active) | -78.5% (active) | -77.1% (active) | -66.7% (active) | -87% (active) | -70.5% (active) | -81.7% (active) | -73.7% (active) | -83.5% (active) | 2.54% (active) | -96.4% (active) | -97.9% (active) | -98.5% (active) | -54.4% (active) | -95.1% (active) | -100% (active) | -83.1% (active) | -85.2% (active)
14 | OCCn1cc(-c2nc3ccc4[nH]ncc4c3c3c2CCCC3)cn1 | 43.1% | 17.9% | 68.5% | 57.7% | 20% | 51.8% | 38.9% | 26.6% | 43.1% | 32.8% | 36.2% | 21.4% | 24.1% | 54.9% | -12.6% (active) | 64% | 60.9% | 36.2% | 58% | 22.6%
15 | NNc1ncnc2sc3c(c12)CCN(Cc1ccccc1)C3 | 73.2% | 38.9% | 40.9% | 58% | 37.3% | 77.7% | 2.62% (active) | 75.1% | 59.1% | 16.6% | 61.7% | 19% | 70.4% | 40.8% | 69.3% | 43.8% | 45.2% | 52.8% | 47% | 62.9%
